SMARCA2 act – SMARCA2 function activation, primary screen. MG213 cells, MMTV-luciferase reporter, dexamethasone, overnight. activation, % at 9.1 µM. actives 1% (n = 370,000). AID 652017; in the data active means activation above about 7.8%;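 further: 0% = vehicle wells and 100% = reference activator wells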
DAX1 inh-1 – blocks DAX1 repression of SF-1 activated StAR promoter | HEK293T StAR-luciferase reporter, SF-1/DAX-1 repression relief | inhibition, % at 6.8 µM | actives 1.1% (n = 370,000);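 active means inhibition above the mean over all tested compounds plus 3 SD, cut at about 3.6% in these data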;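 further: 0% = DAX-1 cells with DMSO and 100% = cells lacking DAX-1 with DMSO; higher inhibition means more luminescence from relief of DAX-1 repression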
hgDAF-12 ag – agonists of H. glycines DAF-12 nuclear receptor | AID 687014 | actives 1.8% (n = 370,000) | activation, % at 6.8 µM | HEK293 GAL4-hgDAF12 UAS-luciferase reporter, agonist luminescence; normalized to butyrate control;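 active means activation above a cutoff set at the mean of all screened compounds plus 3 SD, cut at about 10% in these data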;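 further: 0% = DMSO wells and 100% = sodium butyrate wells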
DAX1 inh-2 – inhibitors of human orphan nuclear receptor DAX1 (NR0B1). P51843. HEK293 Gal4-DAX1 luciferase reporter, luminescence. inhibition, % at 6.75 µM. actives 0.99% (n = 340,000);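 active means inhibition above the mean over all tested compounds plus 3 SD, cut at about 4.2% in these data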;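 further: 0% = DAX1-transfected cells with DMSO and 100% = empty-vector control cells with DMSO; inhibition shows as a rise in luminescence from relieved DAX1 repression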
Target sequence (P51843 207-470 limits assumed): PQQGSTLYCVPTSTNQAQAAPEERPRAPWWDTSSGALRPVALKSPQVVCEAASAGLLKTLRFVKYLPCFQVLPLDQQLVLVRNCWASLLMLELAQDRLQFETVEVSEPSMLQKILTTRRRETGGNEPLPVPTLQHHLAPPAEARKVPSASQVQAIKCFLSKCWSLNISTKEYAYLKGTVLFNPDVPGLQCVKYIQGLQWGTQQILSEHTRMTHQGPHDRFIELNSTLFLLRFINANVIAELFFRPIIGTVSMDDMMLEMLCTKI
hcDAF-12 act – activators of H. contortus DAF-12 nuclear receptor; HEK293 hcDAF-12 lit1-tk-luc reporter, luminescence; 0% DMSO, 100% Δ7-dafachronic acid; activation, % at 6.8 µM; actives 1.4% (n = 370,000);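 active means activation above the mean of all tested compounds plus 3 SD, cut at about 5.5% in these data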;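 further: 100% = response to 3 µM Δ7-dafachronic acid high control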
ssDAF-12 act – S. stercoralis DAF-12 activation, primary screen | activation, % at 6.8 µM | AID 652126 | HEK293 ssDAF-12/GRIP1 lit1-tk-luc reporter, luminescence; % of 3 µM dafachronic acid response | actives 1% (n = 370,000);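 active means activation above the mean over all tested compounds plus 3 SD, cut at about 0.9% in these data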;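 further: 0% = DMSO-only wells and 100% = 3 µM delta7-dafachronic acid wells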
LXR ag – activates human LXR-beta, counter-screen for hcDAF-12 agonists; activation, % at 6.8 µM; HEK293 Gal4-LXR tk-luc reporter, luminescence, 24 h; normalized: DMSO 0%, positive control 100%; 3,400 tested, under 10 active; shares compounds with hcDAF-12 act;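 active means mean percent activation of the reporter above a cutoff set as the average over tested compounds plus their standard deviation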
Target sequence (P55055 whole entry, looked up, the tested form may be a part): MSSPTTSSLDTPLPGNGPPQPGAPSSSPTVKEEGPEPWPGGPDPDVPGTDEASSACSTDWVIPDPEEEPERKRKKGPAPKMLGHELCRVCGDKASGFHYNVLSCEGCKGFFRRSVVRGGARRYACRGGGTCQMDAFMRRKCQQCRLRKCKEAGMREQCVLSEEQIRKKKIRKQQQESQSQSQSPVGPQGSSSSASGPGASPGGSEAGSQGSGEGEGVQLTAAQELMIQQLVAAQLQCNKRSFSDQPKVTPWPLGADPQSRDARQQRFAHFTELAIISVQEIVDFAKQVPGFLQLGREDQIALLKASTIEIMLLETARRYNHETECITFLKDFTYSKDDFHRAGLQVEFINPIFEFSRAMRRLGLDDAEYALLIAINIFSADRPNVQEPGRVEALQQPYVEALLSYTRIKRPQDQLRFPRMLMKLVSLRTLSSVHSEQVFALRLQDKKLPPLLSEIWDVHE
hcDAF12 conf – confirmation of H. contortus DAF-12 agonists; shares compounds with hcDAF-12 act; HEK293 hcDAF-12 lit1-tk-luc reporter, luminescence; % of Δ7-dafachronic acid response; activation, % at 6.8 µM; actives 61% (n = 3,400); AID 743032;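 active means mean activation across triplicate tests above the threshold derived from the earlier primary screen, cut at about 5.5% in these data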;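 further: 0% = DMSO only wells and 100% = 3 µM Δ7-dafachronic acid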
hgDAF12 conf – hgDAF-12 agonism, confirmation assay. shares compounds with hgDAF-12 ag. HEK293 GAL4-hgDAF12 luciferase reporter, agonist mode; percent of butyrate response. activation, % at 6.8 µM. actives 80% (n = 3,300);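 active means mean activation over triplicate wells above the hit cutoff derived from the earlier primary screen, cut at about 11% in these data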;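 further: 0% = DMSO low control and 100% = 2 mM sodium butyrate high control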
LXRb DAF12 ctr – LXR-beta agonism as DAF-12 counter-screen | activation, % at 6.8 µM | HEK293 Gal4-LXR luciferase reporter, 24 h | 3,300 tested, under 10 active | shares compounds with hgDAF-12 ag;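 active means mean activation of the triplicate above a set limit carried over from the primary screen, none filed active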
Numbers without * were called inactive; / = no result shown. Compounds with a hit are over-represented: about 4.8% of the library has one in this group of screens.

SMILES	SMARCA2 act	DAX1 inh-1	hgDAF-12 ag	DAX1 inh-2	hcDAF-12 act	ssDAF-12 act	LXR ag	hcDAF12 conf	hgDAF12 conf	LXRb DAF12 ctr
CNC(=O)c1ccsc1NC(=O)c1ccc2c(c1)CCCC2	4.7	1.3	17.1*	0.2	6.9*	0.4	0.2	7.0*	8.8	0.5
Oc1ccc(-c2csc(-c3c[nH]c4ccccc34)n2)c(O)c1	5.2	3.5	14.2*	3.2	8.3*	2.7*	1.2	9.2*	17.0*	0.8
CCOC(=O)c1nn(-c2ccccc2)cc1O	3.0	1.0	0.2	0.6	1.1	-0.7	/	/	/	/
CS(=O)(=O)N1CCN(c2ccccc2NC(=O)c2cccnc2)CC1	1.4	0.4	0.9	1.5	0.4	-0.9	/	/	/	/
Cc1ccnc(NC(=O)c2ccc(Br)s2)c1	0.1	2.5	20.1*	1.8	13.6*	1.6*	1.5	9.3*	16.9*	0.8
COc1cccc(NC(=O)c2cccc(N3C(=O)C4C5C=CC(C5)C4C3=O)c2)c1 (stereo not given)	-2.3	-0.6	0.3	-0.7	-1.8	-1.3	/	/	/	/
c1ccc(NCc2cccnc2)cc1	0.0	0.5	-0.4	2.1	-0.5	0.1	/	/	/	/
O=C(Nc1ncccc1Cl)c1cc2ccccc2o1	3.0	2.1	16.4*	2.4	7.3*	0.8	1.0	6.2*	17.6*	0.7
Cc1ccccc1C(=O)N=c1sccn1C	-1.0	0.1	2.0	2.2	0.6	-1.2	/	/	/	/
CC[n+]1c(/C=C/c2ccc(OC)c(OC)c2)ccc2ccccc21	5.0	3.4	16.8*	4.4*	9.3*	1.1*	1.1	9.7*	17.7*	0.9
Cc1ccc2c(c1)N=C(c1ccccc1)CC(C(Cl)Cl)=N2	1.3	1.9	13.6*	-1.4	15.3*	1.8*	0.8	8.1*	19.1*	1.0
O=C(Nc1cc(-c2ccccc2)sc1C(=O)O)c1cccc(F)c1	-1.4	0.1	0.8	-1.8	-2.9	-1.2	/	/	/	/
CCOc1ccc(C(=O)Nc2ccccc2C(=O)O)cc1	7.8	3.4	18.3*	-0.3	8.2*	1.1*	1.1	8.3*	14.9*	0.8
NS(=O)(=O)c1ccc(NC(=O)CN2CCCC2)cc1	1.8	0.3	4.4	1.4	-0.1	-1.7	/	/	/	/
O=c1c2ccccc2oc2cc(NCCCn3ccnc3)ccc12	7.0	3.7*	13.9*	1.3	7.2*	1.2*	1.2	5.4	17.2*	0.9
O=C(Nc1cccs1)Nc1nnc([C@@H]2C[C@H](O)[C@@H](CO)O2)s1	6.7	0.5	3.7	/	1.8	-0.6	/	/	/	/
S=C(NN=C(c1ccccc1)c1ccccn1)N(Cc1ccccn1)Cc1ccccn1	-0.4	-6.8	-8.6	-5.4	-3.6	-2.2	/	/	/	/
CCOC(=O)N1CCN(c2c(-c3ccc(C)c(C)c3)c(=O)c2=O)CC1	1.7	-0.1	-3.0	-0.6	-1.6	-1.5	/	/	/	/
Cc1ccc(NC(=O)CSc2cn[nH]n2)cc1	0.7	-0.4	1.3	-0.4	7.0*	0.4	0.0	0.7	/	/
Cc1ccc(NC(=O)c2ccccc2O)cc1	4.7	2.6	19.6*	-0.2	10.3*	2.1*	1.6	8.3*	17.0*	0.8
CCOc1ccc2c(c1)OC(c1ccc(C)cc1)(C(F)(F)F)NC2=O (stereo not given)	3.3	0.5	-5.2	2.1	1.7	-0.5	/	/	/	/
O=[N+]([O-])c1cccnc1N/N=C/c1ccccc1O	4.0	3.8*	15.5*	-0.7	9.2*	0.0	1.0	4.0	10.2	0.5
COc1cccc(CNC(=O)CCC(=O)N2CCOCC2)c1	-2.6	0.6	0.8	1.9	-0.4	-1.5	/	/	/	/
Cc1ccn2cc(-c3ccc(Br)cc3)nc2c1	1.7	3.7*	13.7*	-3.1	11.7*	0.8	1.3	8.4*	12.7*	1.0
CSc1nc2ccc(NC(=O)c3ccccn3)cc2s1	6.4	3.9*	16.2*	-1.1	10.5*	1.3*	1.6	7.8*	17.2*	0.9
SMILES	SMARCA2 act	DAX1 inh-1	hgDAF-12 ag	DAX1 inh-2	hcDAF-12 act	ssDAF-12 act	LXR ag	hcDAF12 conf	hgDAF12 conf	LXRb DAF12 ctr
O=C(Nc1ccc(Br)cc1F)c1ccc2nsnc2c1	0.2	0.5	5.0	1.0	2.6	-0.3	/	/	/	/
COc1cccc(NC(=O)c2ccc3c(c2)OCCO3)c1	2.9	2.1	13.5*	-3.2	10.6*	0.8	1.4	6.9*	15.9*	1.1
O=C(NCCCn1ccnc1)c1cc(-c2cccs2)on1	0.2	-0.9	53.2*	3.9	7.6*	-0.1	0.5	4.1	50.9*	0.4
Cc1ccc(-c2nc3ccccc3[nH]2)s1	5.1	3.8*	19.6*	1.3	7.9*	1.9*	1.6	8.2*	19.3*	0.8
Cc1ccc(C(=O)Nc2nc3c(s2)CCCC3)o1	1.6	3.8*	13.4*	2.4	10.8*	-0.2	1.9	7.0*	16.2*	1.0
Cc1ccc(Cc2cnc(NC(=O)c3cccs3)s2)cc1	0.8	3.8*	14.8*	2.4	10.1*	1.5*	1.8	7.3*	18.0*	1.2
COc1ccc(NC(=S)Nc2cc(C)ccn2)c(OC)c1	7.1	2.6	13.8*	3.5	13.6*	1.5*	1.0	12.2*	19.2*	0.7
Cn1cc(Cc2ccc(C(=O)NC34CC5CC(CC(C5)C3)C4)cn2)c2ccccc21	-4.9	-1.1	1.5	/	-2.2	-0.7	/	/	/	/
Cc1ccsc1C(=O)Nc1ccccc1N1CCOCC1	-1.2	-0.7	0.7	-0.3	-1.2	-1.7	/	/	/	/
O=C(O)c1cccc2c1-c1ccc(Cl)cc1C2=O	-0.8	-0.5	0.6	-0.5	0.8	-1.2	/	/	/	/
COc1cc2ncc(S(=O)(=O)c3ccccc3)c(N3CCCC(C)C3)c2cc1OC (stereo not given)	0.6	-0.4	-3.9	-0.8	-0.5	-0.8	/	/	/	/
CC(C)c1ccc2nc(NC(=O)C3CC3)sc2c1	1.2	3.1	22.1*	3.9	7.0*	-0.2	1.1	2.6	17.0*	0.6

Source: PubChem BioAssay
